Screening results (PubChem)
ALDH1A1 block: qHTS Assay for Inhibitors of Aldehyde Dehydrogenase 1 (ALDH1A1); Aldehyde dehydrogenase 1A1 (Homo sapiens), P00352; Purified ALDH1A1, NADH fluorescence, propionaldehyde substrate; Potency, µM (series often up to 75.3 µM), for the others: top-dose activity, negative = inhibition, most hits filed as inhibitors; hit rate 7.3% among 220,000; AID 1030, 2008; active = well fitted inhibition curve with a large enough effect, not every such curve was filed as active; inconclusive = small, poorly fitted or top-dose-only effect, or another doubt; inactive = no such curve, though single readings can be large or run the other way;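 also: potency is read from the fitted curve at half-maximal effect; plate controls were no enzyme wells and a reference inhibitor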
Target sequence (P00352 whole entry, looked up): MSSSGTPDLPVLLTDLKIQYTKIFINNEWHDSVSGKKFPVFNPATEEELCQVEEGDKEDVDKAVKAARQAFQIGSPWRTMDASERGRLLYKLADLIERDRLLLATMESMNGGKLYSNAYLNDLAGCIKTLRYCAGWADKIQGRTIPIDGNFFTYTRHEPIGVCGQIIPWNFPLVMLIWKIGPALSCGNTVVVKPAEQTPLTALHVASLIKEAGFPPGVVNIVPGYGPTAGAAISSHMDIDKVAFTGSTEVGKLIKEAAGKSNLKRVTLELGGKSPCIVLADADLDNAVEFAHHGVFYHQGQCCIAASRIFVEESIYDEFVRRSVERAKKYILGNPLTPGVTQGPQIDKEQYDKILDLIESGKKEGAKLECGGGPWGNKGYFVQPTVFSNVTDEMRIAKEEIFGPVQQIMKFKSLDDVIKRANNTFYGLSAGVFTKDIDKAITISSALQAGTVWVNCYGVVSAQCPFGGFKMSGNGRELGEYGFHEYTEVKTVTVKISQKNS
HTT ATP protect: qHTS Multiplex Assay to Identify Dual Action Probes in a Cell Model of Huntington: Cytoprotection (ATP); PC12 HTT-Q103 induced, cytoprotection, ATP luminescence, 40 h; Potency, µM (top dose mostly 56.4 µM), for the others: cytoprotection (ATP increase), actives largely listed as activators; hit rate 0.14% among 230,000; also: potency is read from the fitted curve at half-maximal effect; % of control where 0% means no effect; nearly all actives have a fitted effect of over 45% in size
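Quantitative HTS on tebufenozide-induced (100 nM) PC12 cells expressing HTTQ103 exon 1–GFP; compounds tested as a concentration series; survival measured via cellular ATP.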
HttQ103 aggreg: qHTS Multiplex Assay to Identify Dual Action Probes in a Cell Model of Huntington: Aggregate Formation (GFP). PC12 HttQ103-GFP aggregates, Acumen cytometry, 40 h. Potency, µM (top dose mostly 46.1 µM), inactives show at the top dose activity change, negative = inhibition, actives largely listed as inhibitors. hit rate 1.1% among 220,000. AID 1688, 2009; also: potency is read from the fitted curve at half-maximal effect; % is scaled to controls: 0 for no effect and ±100 for the full control effect; nearly all actives have a fitted effect of over 60% in size
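Aggregate formation scored by laser-scanning cytometer (488 excitation, 500–530 emission) in lysed PC12 cells expressing Q103-GFP after 100 nM tebufenozide induction; library tested in dose series, with ATPLite reagent added in the multiplex.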
IMPase cell inh: qHTS Assay for Identifying the Cell-Membrane Permeable IMPase Inhibitors; CHO-M1 cells, IP1 accumulation, HTRF TR-FRET ratio; AID 901, 2007; Inositol monophosphatase 1 (Rattus norvegicus), P97697; inhibition (IP1 accumulation), % at 46.1 µM; 120,000 tested, under 10 active; active = well fitted curve in the direction sought with a large enough effect in the signal ratio, not every such curve was filed as active; inconclusive = small, poorly fitted or top-dose-only effect, or a change in a side signal; inactive = no such curve, though single readings can be large or run the other way; the % refers to the signal ratio;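 also: cells stimulated with carbachol in lithium chloride buffer; plate controls were DMSO basal wells for no effect and reference inhibitor wells for full effect; higher means more IMPase inhibition seen as more IP1 and lower FRET ratio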
Target sequence (P97697 whole entry, looked up): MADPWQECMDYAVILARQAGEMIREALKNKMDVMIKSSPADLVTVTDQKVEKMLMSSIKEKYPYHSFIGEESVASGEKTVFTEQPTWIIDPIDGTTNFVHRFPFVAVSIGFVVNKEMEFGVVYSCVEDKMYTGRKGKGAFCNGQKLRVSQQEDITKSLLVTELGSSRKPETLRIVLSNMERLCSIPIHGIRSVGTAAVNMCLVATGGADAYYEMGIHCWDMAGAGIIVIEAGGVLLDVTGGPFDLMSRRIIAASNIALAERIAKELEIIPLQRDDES
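CHO-M1, 2000 cells/well, cultured 16–30 h; cpd up to 46 uM; carbachol (50 uM solution, stimulation buffer w/ 50 mM LiCl, pH 7.4), 30 min 37C; IP-One TR-FRET, 10 min RT; Ex 320/Em 665, 620; Hill-fit AC50.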
IMPase Li cell: qHTS Assay for Identifying the Cell-Membrane Permeable IMPase Inhibitors: Potentiation with Lithium; CHO-M1 cells, IP1 TR-FRET (IP-One), carbachol + lithium; Potency, µM (series often up to 59.4 µM), inactives show top-dose activity, negative = IMPase inhibition, actives largely listed as inhibitors; hit rate 0.35% among 210,000;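 also: IP1 builds up when IMPase is blocked and the TR-FRET signal falls; potency is read from the fitted curve at half-maximal effect; plate controls were basal vehicle for no effect and high inhibitor control for full effect; nearly all actives have a fitted effect of over 50% in size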
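IP1 accumulation measured by competitive TR-FRET in lysed CHO-M1 cells after 30 min compound exposure at 37C, with a small lithium addition to potentiate weak responses. Hill-equation AC50 from ratio and donor-channel data.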
HPGD inh: qHTS Assay for Inhibitors of HPGD (15-Hydroxyprostaglandin Dehydrogenase). 15-hydroxyprostaglandin dehydrogenase [NAD(+)] (Homo sapiens), P15428. purified HPGD, NADH fluorescence kinetic, PGE2 substrate. Potency, µM, for inactives: at the highest dose activity change, negative = inhibition, actives largely listed as inhibitors. hit rate 4.3% among 150,000. AID 894, 2007; active = well fitted inhibition curve with a large enough effect, not every such curve was filed as active; inconclusive = small, poorly fitted or top-dose-only effect, or another doubt; inactive = no such curve, though single readings can be large or run the other way; also: potency is read from the fitted curve at half-maximal effect; % is scaled to controls: 0 for no effect and ±100 for the full control effect
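20 nM HPGD preincubated 15 min at room temperature with compound in 50 mM Tris-HCl pH 8, 0.01% Tween 20. Started with 1 mM NAD+ and 30 uM prostaglandin E2; NADH fluorescence (360/450 nm) read 5 times over 30-s intervals, last minus first.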
* = called active by the depositor; ? = inconclusive; . = no result given; ! = not active in a repeat; [ ] = dose if it differs, or a comment. Hits are enriched below; roughly 9.4% of the tested compounds scored in any of these assays. Unless noted, calls follow the shape of the dose curve; as a rule, active = well fitted curve in the direction sought with a large enough effect; inconclusive = small, poorly fitted or top-dose-only effect, or another doubt; inactive = no such curve, though single readings can be large; an effect the other way counts as inactive or inconclusive.

SMILES | ALDH1A1 block | HTT ATP protect | HttQ103 aggreg | IMPase cell inh | IMPase Li cell | HPGD inh
Cc1ccc(CC2CC(=O)N(Cc3ccco3)C2=O)cc1 (centres undefined) | 19µM* | 10% | 2% | 2 | 6%[38.3 µM] | -11%
C[C@H]1Cc2c(-c3ccccc3)nc3c(c2CO1)CN(C(=O)c1cccnc1)CC3 | 13%[13.5 µM] | -17%[10 µM] | . | . | 2% | 0%
Cc1c(Cl)cccc1NC(=S)N=Nc1c(O)n(CN2CCOCC2)c2ccccc12 | ? | . | -22% | . | 16% | -9%
CCOc1cccc(N2C(=O)CC(N(CCc3ccc(OC)c(OC)c3)C(=O)CC)C2=O)c1 (centres undefined) | 0% | -5%[1.9 µM] | 4% | 0 | 5%[38.3 µM] | -2%
Cc1[nH]c2ccccc2c1C(=O)CSc1ccccc1 | -8% | -7%[10 µM] | -7% | 2 | 2% | -10%
O=C1C(=Cc2ccco2)C(=O)c2ccccc21 | 13µM* | ? | ? | . | 0% | -24%
COc1cc(Cn2c(=O)sc3ccccc32)ccc1OCCC(C)C | . | . | . | 3 | . | .
O=c1c(-c2ccc(F)cc2)nc2cnc(Oc3ccccc3)nc2n1C[C@H]1CCCO1 | ? | -48% | . | . | -4% | ?
Cc1n[nH]c(=S)c2nn(-c3ccccc3)c(C)c12 | 1% | -3% | 3% | ? | 14µM* | -11%
CCOC(=O)C1=C(CC)OC(N)=C(C#N)C1c1ccc(OC)cc1OC (centres undefined) | -11% | 16%[10 µM] | -9% | -4 | 14% | -16%
COc1ccc(-c2nc(SCC(=O)Nc3ccccc3)c(-c3ccc(F)cc3)[nH]2)cc1OC | . | . | . | 22 | . | .
O=[N+]([O-])c1ccc(O)c(/C=N/Nc2ccccc2Cl)c1 | -7% | -12% | ? | . | 16% | .
COc1ccc2cc(C(=O)OC(C)C)sc(=O)c2c1OC | 5µM* | 17%[10 µM] | -3% | 5 | -2% | ?
Cc1ccc(C(C(=O)NCC2CCCO2)N(Cc2ccccc2)C(=O)c2ccc(-c3ccccc3)[nH]2)o1 (centres undefined) | 22µM* | . | 0.13µM* | 12 | 6% | ?
O=C(COC(=O)/C=C/c1ccco1)NCc1ccco1 | -11% | -1% | -15% | . | -1% | .
O=c1c(CCc2ccccc2)nc2cnc(N3CCOCC3)nc2n1C[C@H]1CCCO1 | ? | -5% | . | . | ? | ?
O=C(c1ccc(COc2ccccc2Br)o1)N1CCCCCC1 | 16µM* | -17% | -14% | 18 | 16%[38.3 µM] | 14µM*
COc1ccc2ccccc2c1/C=N/O | -3% | 4% | -19% | 3 | -2%[38.3 µM] | 7.1µM*
O=C1/C(=C/c2ccco2)CCc2ccccc21 | 28µM* | ? | 14% | . | 7% | -7%
CCCNC(=S)N1CCN(C(c2ccccc2)c2ccccc2)CC1 | ? | 15%[10 µM] | 13% | . | 13% | -11%
Cc1ccccc1C(=O)NNC(=S)NC(=O)c1cccnc1 | 25µM* | 0%[10 µM] | -21% | . | -2% | -11%
COc1ccc(CSc2nnc(C)n2N)cc1[N+](=O)[O-] | 13µM* | 12%[10 µM] | -3%[9.22 µM] | . | 6% | .
Cc1ccccc1OCc1nc2ccc(S(=O)(=O)N3CCOCC3)cc2[nH]1 | 10µM* | 9% | 17%[9.22 µM] | 0 | -5%[38.3 µM] | 14µM*
CN(C)/C=N/c1sc2c(c1C#N)CCCC2 | 2µM* | 17% | -17% | . | 11% | .
COc1cccc(SCc2noc(C(=O)NCc3ccccc3)c2C(=O)NCc2ccccc2)c1 | . | 2%[10 µM] | 5%[9.22 µM] | . | . | .
SMILES | ALDH1A1 block | HTT ATP protect | HttQ103 aggreg | IMPase cell inh | IMPase Li cell | HPGD inh
CC(C)NC(=O)CCCOc1ccc(Cl)cc1Cl | 5% | -4% | 4%[9.22 µM] | 4 | 27%[38.3 µM] | 14µM*
Cc1nn2c(CN(C(=O)COc3ccccc3)c3ccccc3)nnc2c2ccccc12 | 11µM* | 31%[10 µM] | -3% | . | 1% | -22%
CC(C)c1ccc(/C=C2\CC/C(=C\C=N\N(C)C)C2=O)cc1 | 0.4µM* | -26% | 6%[9.22 µM] | 10 | 9%[38.3 µM] | -23%
COc1ccc(-n2c(SCC(=O)Nc3cc(C)on3)nc3c([nH]c4ccccc43)c2=O)cc1 | ? | -11%[10 µM] | -1%[9.22 µM] | . | 5µM* | .
Cc1noc(NS(=O)(=O)c2ccc(NC(=O)CCn3c(=O)oc4ccccc43)cc2)c1C | 4µM* | -11% | 3% | 1 | 50%[38.3 µM] | -19%
C=C(C)C1CC=C(C)C(OC(C)=O)C1 (centres undefined) | -3% | -9% | . | . | 5% | -2%
CCOc1ccccc1Nc1ccc(C(=O)O)cc1NC(C)=O | ? | 15% | -9% | 2 | 38%[38.3 µM] | 22µM*
O=C(COc1ccccc1Cl)N1CCN(c2ccc([N+](=O)[O-])c(N3CCCCC3)c2)CC1 | 1.6µM* | -15% | -14% | 2 | 17%[38.3 µM] | -23%
CC1(C)CC(=O)C(C=Nc2ccc(O)c(N=CC3=C(O)CC(C)(C)CC3=O)c2)=C(O)C1 | 1.1µM* | 19%[10 µM] | -19% | . | 2% | .
COc1cc2c(cc1OC)C(=S)NC(C)(C)C2 | 25µM* | -6% | -3% | 9 | -20%[38.3 µM] | -12%
COc1ccc(-c2c(C#N)c(SCC(=O)Nc3ccc(C)c(C)c3)nc(C)c2C(=O)Nc2ccccc2)cc1OC | . | . | . | 2 | . | .
COc1cc(/C=C(\C#N)C(N)=O)cc(CSc2nc3ccccc3s2)c1O | ? | -37% | . | 4 | 29% | 40µM*
Cc1ccccc1C(=O)Nc1nnc(-c2ccc(F)cc2)o1 | 7% | -47% | 10µM* | -2 | 1%[38.3 µM] | -19%
Clc1ccc(-c2nnc(-c3ccccc3Cl)o2)cc1 | ? | -7% | -1% | 5 | . | .
CCN1/C(=C/c2ccc3ccccc3[n+]2CC)C=Cc2ccccc21 | ? | -55%[10 µM] | 3.2µM* | 32 | 56%[38.3 µM] | -10%
Cc1cc2nc([C@H](C)C(=O)c3ccc(Cl)cc3)c(=O)[nH]c2cc1C | 3%[13.5 µM] | -13%[10 µM] | . | . | -1% | -11%
CCOC(=O)N1CCN(C(=O)CN(c2ccccc2F)S(=O)(=O)c2ccc(C)cc2)CC1 | . | . | . | -5 | . | .
CCCCc1ccc(S(=O)(=O)NCCc2ccncc2)cc1 | -4% | 20%[10 µM] | ? | -5 | 19%[38.3 µM] | -2%
CS(=O)(=O)c1ccc2c(c1)sc1nc(=O)c(/C=C3/C=CC(=O)C(O)=C3)c(N)n12 | 13µM* | -6%[10 µM] | -5%[9.22 µM] | . | . | .
O=C(O)/C(=C\c1ccncc1)c1cccc2ccccc12 | 0%[13.5 µM] | 0%[10 µM] | . | . | -2% | -6%
CCCCSc1nnc2c(n1)OC(c1ccc(Br)s1)N(C(C)=O)c1ccccc1-2 (centres undefined) | . | . | . | 2 | . | .
